Compound activity as filed in PubChem BioAssay.
HCV inh – HCV inhibition; Huh7.5.1 HCVcc-Cre infection, luciferase reporter, 44 h; Potency, µM (top dose mostly 41.8 µM), usual class: inhibitors; 3.4% of 340,000 active
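After 44 h co-culture of compound, cells and HCVcc-Cre (~0.5 moi), substrate is added for 15 min at room temperature and luciferase measured over 15 sec. Cells were seeded at 1,000/well and pre-cultured 4 h.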
HCMV antiviral – blocks human cytomegalovirus replication; 4.5% of 410,000 active; AID 1259415; HFF cells, HCMV-luciferase reporter, 72 h; hits give low values; activity change, negative = inhibition, % at 57.5 µM; in the data active = activity change below about -60%; inconclusive = no clear call, values can overlap the other calls; inactive = above about -39%
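Steps: HFFs plated, 16 h 37C; compounds added; HCMV-luciferase added to MOI 1 PFU/cell; 72 h 37C; OneGlo reagent, 5 min room temperature; luminescence read, normalized to controls.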
Sm TGR block – inhibitors of Schistosoma mansoni thioredoxin glutathione reductase; Q962Y6; AID 485364; purified TGR, DTNB reduction, TNB absorbance 405 nm; 3% of 360,000 active; Potency, µM (titrated, usually from 114 µM), hits mostly inhibitors; also: nearly all actives have a fitted effect of over 60% in size
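TGR 20 nM + NADPH 100 uM (dispensed conc.), cpd preinc 15 min RT; start with NADPH (500 uM addition) then DTNB (15 mM addition). Kinetic TNB absorbance, 405 nm filter. Four-parameter Hill fit across titration.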
Pf growth 96h – inhibits malaria parasite growth, 96 h | Potency, µM (series often up to 28.7 µM), actives largely listed as inhibitors | AID 504834 | P. falciparum luciferase reporter growth, 96 h | 6.9% of 320,000 active
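Compounds incubated with erythrocytes infected by luciferase-expressing P. falciparum (2% hematocrit, 0.05% parasitemia final) for 96 hours, 37 C in 5% CO2. Growth inhibition scored as decreased luciferase luminescence.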
Pf growth 48h – P. falciparum growth inhibition at 48 hours (one generation). 5.9% of 310,000 active. P. falciparum luciferase growth in erythrocytes, 48 h. Potency, µM (top dose mostly 28.7 µM), usual class: inhibitors
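Here the parasites carry a stable luciferase gene and grow inside erythrocytes in Albumax-based RPMI medium with compound for one erythrocytic cycle. Activity is scored as loss of luminescent signal.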
SARS PLP yeast – SARS-CoV PLP inhibition in yeast | S. cerevisiae expressing SARS-CoV PLpro, growth rescue | AID 485353 | 0.19% of 330,000 active | Potency, µM (series often up to 32.9 µM), actives largely listed as activators; calls by dose curve; also: nearly all actives have a fitted effect of over 55% in size
A number is an active result; – = inactive; ? = inconclusive; · = not tested or not shown. This is a sample that favours compounds with a hit; in the whole collection about 15% have one here. Unless noted, calls follow the shape of the dose curve; as a rule, active = well fitted curve in the direction sought with a large enough effect; inconclusive = small, poorly fitted or top-dose-only effect, or another doubt; inactive = no such curve, though single readings can be large; an effect the other way counts as inactive or inconclusive.

SMILES	HCV inh	HCMV antiviral	Sm TGR block	Pf growth 96h	Pf growth 48h	SARS PLP yeast
CCCn1c(CN2CCN(C(=O)OCC)CC2)nc2cc(NC(=O)CC)ccc21	–	–	–	–	?	–
O=C(Cn1c(-c2cccs2)cc2ccccc21)NCCCN1CCN(c2ccccc2F)CC1	·	-68	–	·	·	·
CC(C)(C)OC(=O)[C@H](Cc1ccccc1)NC(=O)c1ncn2c1c(=O)[nH]c1ccc(Br)cc12	·	–	·	·	·	·
COc1cc(/C=C(\C#N)C(=O)NC2CCCCC2)ccc1OCc1ccc(C(=O)O)cc1	–	–	·	–	6.6µM	–
COc1ccc(CNC(=O)C2CCN(S(=O)(=O)c3ccc(F)cc3)CC2)cc1	·	–	–	·	·	·
COc1ccc(-n2c(-c3ccccc3)c[n+]3c2CCC3)cc1	10µM	-78	–	?	?	–
CCC(=O)NCCC(c1ccco1)c1ccccc1OC (configuration not stated)	–	–	25.1µM	10.4µM	?	–
NC(=O)c1ccc(-n2nnnc2SCC(=O)NC2CCCCC2)cc1	–	–	–	13.1µM	–	–
O=[N+]([O-])c1ccc(C[n+]2cccc(O)c2)cc1	–	–	–	–	–	–
COc1ccc(CCNC(=O)CS(=O)(=O)c2cn(CC(=O)N3CCOCC3)c3ccccc23)cc1OC	–	–	25.1µM	–	–	–
Cc1cc(C)c2[nH]c(=O)c(C(c3nnnn3CC3CCCO3)N3CCC(C)CC3)cc2c1 (configuration not stated)	–	–	14µM	–	?	–
CCSc1ccc(-c2cc(NC=O)c3ncc(-c4cccc(C(=O)NCCN(C)C)c4)n3c2)cc1	·	–	·	·	·	·
O=C(NCc1ccco1)c1cccc(F)c1	–	–	–	?	–	·
Oc1ccccc1-c1nnc2n1CCCCC2	?	–	–	–	–	–
Cc1cc(C)n(C(C)CC(=O)Nc2ccc(-c3ccno3)cc2)n1 (configuration not stated)	–	–	–	0.522µM	?	–
O=C1NCN(c2ccccc2)C12CCN(CCCC(c1ccc(F)cc1)c1ccc(F)cc1)CC2	?	–	–	3.7µM	1.9µM	–
Nc1ncnc2c1ncn2[C@@H]1O[C@H](C(=O)Nc2ccc(C(=O)N3CCCCC3)cc2)[C@@H](O)[C@H]1O	·	–	·	·	·	·
CCC(C(=O)OCC(=O)NCc1ccc2c(c1)OCO2)c1ccccc1 (configuration not stated)	–	–	·	·	·	–
O=c1c2ccccc2[nH]c(=S)n1CCCN1CCN(c2ccccc2)CC1	–	-67	–	–	·	–
Nc1cc(Nc2ccccc2)c2nonc2c1[N+](=O)[O-]	–	–	–	–	?	–
CCOCCCn1c(=N)c(C(=O)NCC2CCCO2)cc2c(=O)n3cccc(C)c3nc21 (configuration not stated)	·	-67.1	–	·	·	·
CC1(C)CC(N2CCCC2)=CC(=[N+]2CCCCC2)C1	–	-92.5	–	?	0.828µM	–
O=C(N=C1c2ccccc2CN1c1ccc(F)c(F)c1)c1cccnc1	–	?	44.7µM	–	?	–
Cc1cc[n+](CC(=O)c2ccc3c(c2)OCCO3)cc1	–	–	–	–	–	–
Nc1ccc(C(=O)N/N=C/c2sc(N3CCOCC3)nc2-c2ccccc2)cc1	?	–	–	?	?	–
SMILES	HCV inh	HCMV antiviral	Sm TGR block	Pf growth 96h	Pf growth 48h	SARS PLP yeast
Nc1ccc(C(=O)N2CCN(S(=O)(=O)c3ccc(Br)cc3)CC2)cc1[N+](=O)[O-]	–	-61	–	8.3µM	?	–
CC(=O)Nc1cc2oc3ccccc3c2cc1[N+](=O)[O-]	?	-84	·	·	·	·
S=c1[nH]c(-c2ccc(Cl)cc2)cs1	–	-62	–	–	–	–
CC(=O)c1cc(-c2ccccc2)n(CC(=O)NCCc2ccc(C)cc2)c1C	·	–	–	·	·	·
c1ccc(-c2csc3ncnc(N4CCOCC4)c23)cc1	–	–	–	–	–	–
CCOc1ccc(-c2cn(-c3ccccc3OC)c(=S)[nH]2)cc1	?	-80	–	–	?	–
O=C(O)CCN1c2ccccc2Sc2ccccc21	–	–	–	–	–	–
O=C(Cc1ccc(F)cc1)N/N=C/c1ccncc1	–	–	–	–	–	–
C=CCN(Cc1ccc(OC)c(OC)c1)C(=O)c1cc2cc(F)ccc2[nH]1	?	–	–	?	?	–
Fc1ccc2cnc(CCO[C@H]3CCCCO3)cc2c1	–	–	·	·	·	–
O=C(O)c1ccc(-n2cc(-c3cc4ccccc4oc3=O)[nH]c2=S)cc1	–	-64	?	0.17µM	–	–
NC(=O)CC(NC(=O)Cc1cccc2ccccc12)c1ccc(NC2CCCC2)c([N+](=O)[O-])c1 (configuration not stated)	–	–	·	·	·	·
Cc1ccc(NS(=O)(=O)c2ccc(-c3cc(C)no3)cc2)c(C)c1	·	-65	–	·	·	·
COc1ccc(S(=O)(=O)Nc2ccc(S(=O)(=O)Nc3cc(C)nc(C)n3)cc2)cc1OC	–	–	–	–	–	–
CC(=O)N1c2ccc(S(=O)(=O)NCCc3ccccc3)cc2CC1C (configuration not stated)	?	–	–	–	–	–
O=C(COC(=O)c1ccc(Br)cc1)Nc1ccccc1Br	–	–	–	–	–	–
Cn1nc(-c2ccccc2)cc1NS(=O)(=O)c1ccc(C#N)cc1	–	–	–	–	–	–
O=C1SCCN1N=Cc1ccc([N+](=O)[O-])o1	22µM	–	·	·	·	·
Cc1cccc(C(C)C)c1NC(=O)c1ccc(COc2ccc3c(C)cc(=O)oc3c2)cc1	?	–	–	9.3µM	?	–
O=C(COc1ccc(F)cc1Br)Nc1ccccc1N1CCOCC1	?	–	–	?	10µM	–
Cc1ccc(C(=O)N[C@@H](C)CN2C3=NC[C@H](C(C)C)N3C[C@H]2Cc2ccc(O)cc2)cc1Br	–	–	8.9µM	9.3µM	?	–
